Records with an inconclusive call do not appear. A number with no mark means an inactive call. Active and inactive are the calls of the source. Calls come from the whole dose curve; as a rule, active = well fitted inhibition curve with a large enough effect; inconclusive = small, poorly fitted or top-dose-only effect; inactive = no such curve, though single readings can be large or run the other way. Where a SMILES comes first, the peptide text is derived from it.
What follows are compounds tested on Zika virus NS2B-NS3 protease (unlinked complex) (assay: Primary screen GU Rhodamine qHTS for Zika virus inhibitors: Unlinked NS2B-NS3 protease assay (AID 1347159; note: nearly all actives have a fitted effect of over 60% in size)). Details: Recombinant ZIKV NS2B-NS3 protease, Rhodamine110 substrate fluorescence; series mostly up to 107 µM; activity change, negative = inhibition: at the top concentration.
Procedure, shortened: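 In dose–response format, inhibition of unlinked protease (25 nM) was measured with 1.5 microM bis-peptide Rhodamine110 substrate. Aprotinin served as the intraplate control.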
% is set by controls: 0 for no effect and ±100 for the full control effect; potency is the fitted concentration of half-maximal effect.

Row | Compound | activity change, negative = inhibition | Potency
1 | OC[C@H]1O[C@@H](Oc2cc(O)cc(/C=C/c3ccc(O)cc3)c2)[C@H](O)[C@@H](O)[C@@H]1O | 1.54% | 
2 | C=C(C)C(C)C1OC23CC4(CO2)C(CCC2C5(C)CCC(OC6OCC(O)C(OC7OC(CO)C(O)C(OC8OCC(O)C(O)C8O)C7O)C6OC6OC(CO)C(O)C6O)C(C)(C)C5CCC24C)C3C(C)(O)C1OC(C)=O (stereo not given) | -4.35% [at 32.5 µM] | 
3 | OCc1ccccc1O[C@@H]1O[C@H](CO)[C@@H](O)[C@H](O)[C@H]1O | -0.361% | 
4 | CC1(CCC(=O)O)C(=O)C=CC23CC4CC(OC4(C)C2O)C13 (stereo not given) | 11.3% | 
5 | C=C[C@H]1[C@H](O[C@@H]2O[C@H](CO)[C@@H](O)[C@H](O)[C@H]2O)OC=C2C(=O)OCC[C@]21O |  | 35.5 µM (active)
6 | C[C@@H]1O[C@@H](O[C@H]2[C@H](OC(=O)[C@]34CCC(C)(C)C[C@H]3C3=CCC5[C@@]6(C)C[C@H](O)[C@H](O[C@@H]7O[C@H](CO[C@@H]8OC[C@H](O)[C@H](O)[C@H]8O)[C@@H](O)[C@H](O)[C@H]7O)C(C)(C)C6CC[C@@]5(C)[C@]3(C)C[C@H]4O)OC[C@@H](O)[C@@H]2O)[C@H](O)[C@H](O[C@@H]2OC[C@](O)(CO)[C@H]2O)[C@H]1O[C@@H]1OC[C@H](O)[C@H](O[C@@H]2OC[C@@H](O)[C@H](O)[C@H]2O)[C@H]1O (stereo not given in full) | 12.7% [at 19.1 µM] | 
7 | C=C1C2=CC(O)C(C)C1(C)CC/C(C)=C/CCC1(C)OC1C2=O (stereo not given) | 3.5% | 
8 | C=CCc1ccc(O[C@@H]2O[C@H](CO[C@@H]3O[C@@H](C)[C@H](O)[C@@H](O)[C@H]3O)[C@@H](O)[C@H](O)[C@H]2O)cc1 | -12.2% [at 57.1 µM] | 
9 | C=C1CC[C@H]2[C@@H](/C=C(\C)C(=O)[C@@]3(OC(C)=O)C[C@H](C)[C@H](OC(C)=O)[C@@H]3[C@H]1OC(C)=O)C2(C)C |  | 7.94 µM (active)
10 | COc1c2c(c(C)c3c1C(=O)OC3)OC1(C)CC(O)C3(O)C(C)(C)OC(=O)CCC3(C)C1C2 (stereo not given) | 19.4% [at 57.1 µM] | 
11 | C/C=C(/C)C(=O)O[C@H]1C=C(C)C[C@H](OC(=O)c2ccc(O)cc2)C2[C@](O)(C(C)C)CC[C@@]21C (stereo not given in full) | 8.86% [at 32.5 µM] | 
12 | COc1cc(C[C@H]2COC(=O)[C@@H]2Cc2ccc(O)c(OC)c2)ccc1O |  | 35.5 µM (active)
13 | COc1ccc(C)c2sc(NC(=O)c3ccncc3)nc12 | 22.3% | 
14 | Cc1cc(N2CCCCC2)nc2ccccc12 | 13.1% | 
15 | COc1cc(/C=C/C(=O)O[C@H]2[C@H](O)[C@@H](CO)O[C@@]2(CO)O[C@H]2O[C@H](COC(=O)c3ccc(O)cc3)[C@@H](O)[C@H](O)[C@H]2O)cc(OC)c1OC | 16.9% [at 32.5 µM] | 
16 | C[C@H]1[C@H](C)CC[C@]2(C(=O)O)CC[C@]3(C)C(=CC[C@@H]4[C@@]5(C)C[C@@H](O)[C@H](O)[C@@](C)(CO)[C@@H]5CC[C@]43C)[C@H]12 | 2.82% | 
17 | CC(=O)NC(C(=O)OC1CCC(C)(C)C2CC=C3C(=O)OCC3(O)C12C)C(C)C (stereo not given) | -6.8% [at 57.1 µM] | 
18 | CC(C)(OC1OC(CO)C(O)C(O)C1O)C1CCC(O)(CO)C2CC(O)C(C)(O)C2C1 (stereo not given) | 8.94% [at 57.1 µM] | 
19 | C=CC(C)(O)CC/C=C(\C)C(=O)OC1CC2(C(=O)O)CCC3(C)C(=CCC4C5(C)CCC(OC6OC(COC7OCC(O)C(O)C7O)C(O)C(OC7OCC(O)C(O)C7O)C6OC6OC(CO)C(O)C(O)C6OC6OCC(O)C(O)C6O)C(C)(C)C5CCC43C)C2CC1(C)C (stereo not given) | -12.7% [at 19.1 µM] | 
20 | C=C(C)[C@@H](C)[C@H]1O[C@]23C[C@]4(CO2)C(CCC2[C@@]5(C)CC[C@H](O[C@@H]6OC[C@H](O)[C@H](O[C@@H]7O[C@H](CO)[C@@H](O)[C@H](O)[C@H]7O)[C@H]6O[C@@H]6O[C@@H](CO)[C@H](O)[C@H]6O)C(C)(C)C5CC[C@]24C)C3[C@@](C)(O)[C@@H]1OC(C)=O (stereo not given in full) | -24.2% [at 32.5 µM] | 

Row | Compound | activity change, negative = inhibition | Potency
21 | CC1OC(OC2C(O)C(C(=O)O)OC(OC3CCC4(C)C(CCC5(C)C4C=CC4=C6CC(C)(C)CC(O)C6(C)CCC45C)C3(C)C)C2OC2OCC(O)C(O)C2O)C(O)C(O)C1O (stereo not given) |  | 3.55 µM (active)
22 | CC(C)(O)CNc1nc(Nc2ccnc(C(F)(F)F)c2)nc(-c2cccc(C(F)(F)F)n2)n1 | -15.7% [at 57.1 µM] | 
23 | O=C(O)C[C@H](O)C[C@H](O)/C=C/c1c(C2CC2)nc2ccccc2c1-c1ccc(F)cc1 | -1.54% | 
24 | C/C=C(\C)C(=O)OC[C@H]1O[C@H](O[C@H]2O[C@H](CO)[C@@H](OC(=O)/C(C)=C/C)[C@H](O)[C@H]2O[C@@H]2O[C@H](CO)[C@@H](O)[C@H](O)[C@H]2O)[C@H](O[C@@H]2O[C@H](CO)[C@@H](O)[C@H](O)[C@H]2O)[C@@H](O)[C@@H]1O | 16.6% [at 32.5 µM] | 
25 | C[C@@H]1O[C@@H](OC[C@H]2O[C@@H](OCC3CCC4CC3C4(C)C)[C@H](O)[C@@H](O)[C@@H]2O)[C@H](O)[C@H](O)[C@H]1O (stereo not given in full) | -24.3% [at 57.1 µM] | 
26 | CC(C)=CCc1ccc(Oc2c(O)cc(C)cc2CO)c(C(=O)O)c1O |  | 6.31 µM (active)
27 | Cc1cc(Nc2ncc(Cl)c(Nc3ccccc3S(=O)(=O)C(C)C)n2)c(OC(C)C)cc1C1CCNCC1 | 39.4% | 
28 | N#Cc1ccc2[nH]c(O)c(-c3ccc(CN4CCOCC4)cn3)c2c1 |  | inactive
29 | NS(=O)(=O)OC[C@@H]1C[C@@H](n2ccc3c(N[C@H]4CCc5ccccc54)ncnc32)C[C@@H]1O |  | inactive
30 | COc1cc(-c2cccc(O)c2)cc2c1OCO2 |  | 35.5 µM (active)
31 | CC(=O)c1c(O)cc2cccc3c2c1CC(C)(O)O3 (stereo not given) |  | 35.5 µM (active)
32 | O=C(O)c1cc(O[C@@H]2O[C@H](CO[C@@H]3OC[C@@H](O)[C@H](O)[C@H]3O)[C@@H](O)[C@H](O)[C@H]2O)c2ccccc2c1O | -17.1% [at 57.1 µM] | 
33 | CC1=CC(=O)C2C(C)(C)CC(O)CC2(C)C1CO (stereo not given) | 10.6% | 
34 | COC12CC3C(C(C)C1=CC(=O)O2)C(O)C(OC(C)=O)C1C(C)(C)C(OC(C)=O)CCC31C (stereo not given) | 36.8% [at 57.1 µM] | 
35 | CCCCN(CCCC)C(=O)CN1C[C@H](c2ccc3c(c2)OCO3)[C@@H](C(=O)O)[C@@H]1c1ccc(OC)cc1 |  | 28.2 µM (active)
36 | C=CC1(C)C=C2C(O)CC3C(C)(C(=O)O)CCCC3(C)C2CC1 (stereo not given) |  | 11.2 µM (active)
37 | COC(=O)[C@H](OC(C)=O)[C@H]1C(C)(C)C(=O)[C@H]2CC3=C4CC(=O)O[C@@H](c5ccoc5)[C@]4(C)CCC3[C@@]1(C)C2=O (stereo not given in full) | -13.3% [at 57.1 µM] | 
38 | Cc1ccc2c(c1)C=Cc1cc(C)ccc1C2c1cn(Cc2ccc(C(=O)Nc3nn[nH]n3)o2)c(=O)[nH]c1=S |  | 3.16 µM (active)
39 | C[C@@H](O)[C@H](N)C(=O)N1CCC[C@H]1C(=O)N1CCC[C@H]1C(=O)N[C@H](C(N)=O)[C@@H](C)O (H-TPPT-NH2) | -7.3% [at 19.1 µM] | 
40 | OC[C@H]1O[C@@H](Oc2cc(O)cc(-c3cc4ccc(O)cc4o3)c2)[C@H](O)[C@@H](O)[C@@H]1O | -6.93% [at 57.1 µM] | 

Reference: PubChem BioAssay (NCATS)
